Hits are enriched below; roughly 21% of the tested compounds scored in any of these assays.
Gal4-VP16 FLuc: VP16 counterscreen qHTS for inhibitors of ROR gamma transcriptional activity; Drosophila S2 Gal4-VP16 UAS-luciferase, luminescence, 20 h; Potency, µM (series often up to 53.6 µM), most hits filed as inhibitors; 310,000 compounds, 3.5% hits;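 note: Gal4-VP16 expression switched on by copper sulfate through the metallothionein promoter; nearly all actives have a fitted effect of over 50% in size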
DT40 TDP1 no CPT: qHTS for Inhibitors of human tyrosyl-DNA phosphodiesterase 1 (TDP1): qHTS in cells in absence of CPT; DT40 Tdp1-/- hTDP1 cells, no CPT, ATP luminescence, 48 h; Potency, µM (top dose mostly 46.2 µM), usual class: inhibitors; 420,000 compounds, 15% hits; note: nearly all actives have a fitted effect of over 55% in size
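Growth kinetics read by CellTiter-Glo luminescence after ≥48 hr at 37 °C. Cells: DT40 Tdp1-/- stably carrying human TDP1, 400 per well, compound exposure in the absence of CPT (DMSO vehicle).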
DT40 TDP1 CPT: qHTS for Inhibitors of human tyrosyl-DNA phosphodiesterase 1 (TDP1): qHTS in cells in presence of CPT. Potency, µM (highest dose often 46.2 µM), usual class: inhibitors. AID 686979, 2013. chicken DT40 Tdp1-/-;hTDP1 cells + 20 nM CPT, ATP luminescence, 48 h. 420,000 compounds, 12% hits; note: nearly all actives have a fitted effect of over 55% in size
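Chicken DT40 Tdp1-/- cells stably complemented with human TDP1 were seeded at 400 cells/well in medium containing 20 nM camptothecin, exposed to pin-transferred compounds, and grown at 37 °C for at least 48 hr. Viability was read as ATP luminescence.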
IL1B secr inh: qHTS for Inhibitors of Inflammasome Signaling: IL-1-beta AlphaLISA Primary Screen; THP-1 LPS/ATP IL-1B secretion, AlphaLISA, 16 h; active compounds read low; AID 743279, 2014; activity change, % at 57.5 µM; 360,000 compounds, 4.7% hits; in the data active = activity change below about -50%; inconclusive = mostly about -30% to -49%
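THP-1 cells pretreated 1 hr with compounds (up to 57.5 uM final), then stimulated with LPS (250 ng/mL final) plus ATP (1.25 mM final); secreted IL-1B measured by AlphaLISA after 16 hr, decreased signal indicating inhibition.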
RORgamma inh: qHTS for inhibitors of ROR gamma transcriptional activity | 310,000 compounds, 5.4% hits | Potency, µM (series often up to 53.6 µM), most hits filed as inhibitors | Drosophila S2 Gal4-RORgamma UAS-luciferase reporter, 20 h | AID 2551, 2010; note: nearly all actives have a fitted effect of over 60% in size
Target sequence (P51450 whole entry, looked up, the tested form may be a part): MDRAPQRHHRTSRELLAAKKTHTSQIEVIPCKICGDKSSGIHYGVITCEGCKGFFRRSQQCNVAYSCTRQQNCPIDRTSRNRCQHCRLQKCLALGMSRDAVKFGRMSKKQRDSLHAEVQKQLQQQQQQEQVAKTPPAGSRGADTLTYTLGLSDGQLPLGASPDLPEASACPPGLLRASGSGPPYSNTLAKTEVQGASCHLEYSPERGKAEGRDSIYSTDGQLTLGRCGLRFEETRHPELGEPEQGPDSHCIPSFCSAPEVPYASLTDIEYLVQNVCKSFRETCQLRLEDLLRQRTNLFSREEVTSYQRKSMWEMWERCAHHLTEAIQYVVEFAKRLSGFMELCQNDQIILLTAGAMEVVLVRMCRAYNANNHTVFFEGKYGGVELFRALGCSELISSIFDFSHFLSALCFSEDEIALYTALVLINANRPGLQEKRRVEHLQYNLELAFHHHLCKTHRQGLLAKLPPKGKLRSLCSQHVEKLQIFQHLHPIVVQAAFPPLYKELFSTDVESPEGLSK
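Drosophila Schneider cells stably carrying a metallothionein-driven Gal4 DBD–ROR gamma fusion and a UAS-Photinus luciferase reporter were exposed to compound for 1 hr, then induced with copper sulfate (700 uM final) for 20 hr at ambient temperature before luminescence reading.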
ELG1 repair inh: qHTS screen for small molecules that inhibit ELG1-dependent DNA repair in human embryonic kidney (HEK293T) cells expressing luciferase-tagged ELG1; HEK293T ELG1-luciferase reporter, luminescence, 16 h; DNA damage induced by 5-fluorouridine; Potency, µM (series often up to 46.1 µM), most hits filed as inhibitors; 330,000 compounds, 2.3% hits; note: nearly all actives have a fitted effect of over 55% in size
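Step one: seed 2,000 cells per well. Step two: pin-transfer compound or DMSO alongside 5-fluorouridine. Step three: incubate 16 hr, 37 °C, 5% CO2. Step four: add ONE-Glo, wait 30 min, read luminescence.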
Hits are given with their value; - = inactive; ? = inconclusive; . = no result shown; [ ] = remark or other dose. Unless noted, calls come from the whole dose curve; as a rule, active = well fitted curve in the direction sought with a large enough effect; inconclusive = small, poorly fitted or top-dose-only effect, or another doubt; inactive = no such curve, though single readings can be large; an effect the other way counts as inactive or inconclusive.

SMILES | Gal4-VP16 FLuc | DT40 TDP1 no CPT | DT40 TDP1 CPT | IL1B secr inh | RORgamma inh | ELG1 repair inh
O=C1CC(C(=O)N2CCCC(c3nc(-c4ccncc4)ncc3-c3ccccc3)C2)C2(CCCCC2)O1 (stereo not drawn) | . | - | -[9.04 µM] | . | . | .
C=CC(C1=CC(=O)C(OC)=CC1=O)c1ccccc1 (stereo not drawn) | ? | 2.91µM | 3.66µM | . | ? | .
CC[C@]12c3[nH]c4ccccc4c3CCN1C(=O)C(CC(=O)NC(C)(C)C)C[C@@H]2C(=O)N1CCN(C(=O)C2CC2)CC1 (stereo partly drawn) | . | - | - | - | . | ?
C[C@]1(C(=O)NCc2cc(F)cc(C(F)(F)F)c2)C=C[C@@H](Cc2ccccc2)N1C(=O)c1ccccc1 | - | ? | 16µM | - | ? | -
Cc1cc(=O)oc2c(CN(C)Cc3ccccc3)c(O)ccc12 | - | - | - | - | - | -
COc1ccc(C(=O)N2CCC3(CC2)CCN(c2ccncc2)CC3)cc1 | - | ? | ? | . | - | .
CCOC(=O)C1CCN(C(=O)CCCCn2c(=O)[nH]c3ccccc3c2=O)CC1 | - | - | - | - | - | -
CCN(CC(=O)Nc1ccc2c(c1)OCCO2)CC(=O)Nc1ccc(C)c(S(=O)(=O)N(C)C)c1 | . | ? | - | - | . | ?
CCCCCCN1C[C@@H](O)[C@H](n2cc(-c3ccc(F)cc3)nn2)C[C@@H]1c1ccccc1 | . | ? | - | - | . | .
Cc1cccc(C)c1NC(=O)COC(=O)CN1C(=O)C2CCCCC2C1=O (stereo not drawn) | . | - | ? | - | . | -
CCC1OC(C(C)C)Cc2[nH][nH]c(=O)c21 (stereo not drawn) | . | - | - | - | . | .
Cn1c(=O)[nH]c(=O)c2c1nc(N1CCCCC1)n2CC(O)COc1ccc([N+](=O)[O-])cc1 (stereo not drawn) | - | ? | ? | - | - | ?
CCc1ccc(CNC(=O)c2sc3ncccc3c2-n2c(C)ccc2C)cc1 | . | 20.6µM | 14.6µM | . | . | .
COc1ccccc1NC(=O)c1cc(S(=O)(=O)N2CCc3ccccc32)ccc1F | - | ? | 18µM | - | - | -
CCCCN1CC(COCc2ccccc2)Oc2cccc(Oc3cc(C)c(C)c(C)c3)c2S1(=O)=O (stereo not drawn) | . | 5.17µM | 7.31µM | - | . | .
Cc1ccc(-n2nc(CO)c(C(=O)NCCCc3ccccc3)n2)cc1 | . | 23.1µM | ? | . | . | .
CC(=O)c1cccc(-n2nnnc2SCC(=O)Nc2cccc(NC(=O)c3ccco3)c2)c1 | - | ? | - | - | ? | 18µM
CC(C)c1ccc(CC(=O)N2CCC2(C)C(=O)Nc2cccc(C#N)c2)cc1 (stereo not drawn) | . | 16µM | ? | - | . | .
CC(=O)c1c(O)c2ccccc2n(C)c1=O | - | - | - | - | - | -
CCOc1ccc(CC(=O)NCc2ccc3c(c2)CCN3C(C)=O)cc1OCC | . | - | - | . | . | .
Cc1[nH]c(C(=O)N/N=C/c2ccc(C(=O)O)cc2)c(C)c1C(=O)N/N=C/c1ccc(C(=O)O)cc1 | - | - | - | - | - | -
O=C(NCCN1CCOCC1)c1nn2c(c1Cl)NC(c1ccccc1)CC2C(F)(F)F (stereo not drawn) | - | - | - | - | - | -
C=CCOC(=O)C(C(C)=O)C(NC(=O)OC)c1cccc(C)c1 (stereo not drawn) | -[10 µM] | . | . | . | -[10 µM] | .
CCCSc1ncc(Cl)c(C(=O)Nc2c(C(=O)c3ccc(C)cc3)oc3ccccc23)n1 | . | - | - | . | . | .
N/C(COc1ccc(F)cc1)=N\NC(=O)c1cccnc1Oc1ccccc1 | 4.5µM | - | ? | ? | 2.5µM | -
SMILES | Gal4-VP16 FLuc | DT40 TDP1 no CPT | DT40 TDP1 CPT | IL1B secr inh | RORgamma inh | ELG1 repair inh
S=c1[nH]cc(Cc2ccccc2)s1 | ? | ? | - | - | 12.6µM | -
COCCn1c(SCC(=O)Nc2nnc(C)s2)nnc1-c1cc2ccccc2cc1O | - | - | - | - | - | -
COc1ccc(NC(=O)Cn2nnc3ccccc32)c([N+](=O)[O-])c1 | - | ? | ? | - | ? | -
CCOc1ccc2nc(SCC(=O)NC(=O)NCc3ccco3)sc2c1 | - | 26µM | ? | - | - | -
C=CCOc1ccccc1CN1CCC(Oc2cc(C(=O)NC3CC3)ccc2OC)CC1 | - | - | ? | - | - | -
O=C(CCC(=O)OCCOc1ccccc1)OCCOc1ccccc1 | . | - | - | - | . | .
O=C(CCCSc1nnnn1-c1cccc2ccccc12)c1ccc(F)cc1 | - | 21µM | - | - | ? | -
COc1ccc2cc(C(=O)C3CCCN(C(=O)c4snnc4C)C3)ccc2c1 (stereo not drawn) | - | 23µM | 16µM | ? | ? | ?
CCc1nn(CC(=O)NCc2cccc(OC)c2)c(=O)c2cc3cc(F)ccc3n12 | . | - | ? | . | . | .
COc1ccc(C(=O)c2oc3ccccc3c2NC(=O)c2cc(=O)c3ccc(C)cc3o2)cc1Cl | . | - | - | . | . | .
CCc1ccccc1NC(=O)c1cc(S(=O)(=O)N2CCc3ccccc32)ccc1F | . | 10µM | 16µM | . | . | .
O=C(CN1CCN(S(=O)(=O)c2cccc(Br)c2)CC1)N1CCCCC1 | . | - | - | - | . | -
CN1CCN(c2nnc(-c3cccs3)c3ccccc23)CC1 | - | - | - | -54 | - | -
Cc1ccc2c(c1)c1c(c(=O)n(-c3cccc(Cl)c3)c(=O)n1C)n2C | . | - | ? | . | . | .
CC(CC(C)(C)C)CP(=O)(O)CC(C)CC(C)(C)C (stereo not drawn) | - | . | . | . | - | .
CSc1nc(C(C)C)ccc1CNC(=O)CC(C)c1ccccc1 (stereo not drawn) | - | 23µM | - | - | - | ?
COC(=O)[C@@]12CCCCN1[C@H](c1ccc(-c3ccc(OC)cc3)cc1)[C@H]1C(=O)N(C)C(=O)[C@H]12 | . | 9.2µM | 12µM | - | . | ?
CCCS(=O)(=O)N1CCC(C(=O)NCCOC)CC1 | . | - | - | . | . | .
CCn1c(SCc2ccc(F)cc2)nnc1-c1nn(-c2ccccc2)ccc1=O | - | - | ? | - | - | -
CC(=O)N1CCN(C(C(=O)Nc2c(C)cccc2C)c2ccccc2OC(F)(F)F)CC1 (stereo not drawn) | . | - | - | - | . | .
CN(C)c1ccc(O)c2c1CC1CC3[C@@H](N(C)C)C(=O)C(C(N)=O)=C(O)[C@]3(O)C(=O)C1=C2O (stereo partly drawn) | - | 3.66µM | 8.2µM | - | - | -
C=CC[C@@H](CC(=O)N(CCO)Cc1ccccc1)C(=O)N[C@@H](C)COC(=O)[C@@H](CC=C)Cc1ccc(F)cc1 | . | 16µM | ? | - | . | 18µM
O=c1c(-c2ccc(F)cc2)nc2cnc(N3CCNCC3)nc2n1-c1ccccc1 | - | ? | 15µM | . | - | .
O=C1OC(CN2CCOCC2)CN1N=Cc1ccc([N+](=O)[O-])o1 (stereo not drawn) | . | ? | 15µM | - | . | -
O=C(Cn1nc2c(cc1=O)CCCC2)NCc1ccc(Cl)cc1 | . | 18µM | 16µM | . | . | .
O=C(CSc1cn(CCNC(=O)c2c(F)cccc2F)c2ccccc12)Nc1ccc(F)cc1 | . | 16.4µM | ? | . | . | .
COC1=C(OC)C(=O)C(Sc2ccc3ccccc3c2)=CC1=O | . | 1.3µM | 1.3µM | -104.3 | . | .
Nc1ccn([C@@H]2O[C@H](C(=O)N3CCSC3)[C@@H](O)[C@H]2O)c(=O)n1 | . | - | - | - | . | .

Compound activity (PubChem)
